Most compounds without a hit are left out; they make up all but 1.2% or so of the library.
Mm-Cpn inhibitor: blocks the Methanococcus maripaludis chaperonin Mm-Cpn; AID 504842; Potency, µM (doses to about 76.9 µM), for inactives: top-dose activity, negative = inhibition, most hits filed as inhibitors; purified Mm-Cpn ATPase, ADP Transcreener TR-FRET; 0.031% of 330,000 active; active = well fitted inhibition curve with a large enough effect; inconclusive = small, poorly fitted or top-dose-only effect; also: potency is read from the fitted curve at half-maximal effect; % is scaled to controls: 0 for no effect and ±100 for the full control effect; nearly all actives have a fitted effect of over 80% in size
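Purified archaeal chaperonin (25 nM final) was preincubated with compound for 10 min at 37°C, then ATP (10 uM final) was added for 30 min at 37°C in Tris pH 7.4/KCl/MgCl2/DTT buffer. ADP was quantified by HTRF Transcreener TR-FRET.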
CCT modulator: cytosolic chaperonin activity modulation. purified chaperonin ATPase assay, HTRF ADP detection, 30 min. activity change, % (test concentration not listed), hits read low. AID 651819. 0.3% of 360,000 active; in the data active = activity change below about -30%; also: % is scaled to controls: 0 for no effect and ±100 for the full control effect
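ATPase activity: ADP formed was measured by HTRF Transcreener (665/615 nm ratio) after 30 min at 37 deg C with 10 uM ATP. Compounds screened at one 76 uM concentration against 40 or 20 nM TRiC in Tris pH 7.4/KCl/MgCl2/DTT buffer.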
TSHR antag: antagonists of human thyroid stimulating hormone receptor | AID 504810 | TSHR-expressing cells, TSH-stimulated cAMP HTRF, 2 h; stronger effect = lower value | activity change, negative = inhibition, % at 11.5 µM | 0.2% of 330,000 active;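 active = activity change below a set negative limit, meaning inhibition stronger than a set level, cut at about -70% in these data; inconclusive = activity change between two set negative limits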; also: % is scaled to controls: 0 for no effect and ±100 for the full control effect
Target sequence (P16473 whole entry, looked up): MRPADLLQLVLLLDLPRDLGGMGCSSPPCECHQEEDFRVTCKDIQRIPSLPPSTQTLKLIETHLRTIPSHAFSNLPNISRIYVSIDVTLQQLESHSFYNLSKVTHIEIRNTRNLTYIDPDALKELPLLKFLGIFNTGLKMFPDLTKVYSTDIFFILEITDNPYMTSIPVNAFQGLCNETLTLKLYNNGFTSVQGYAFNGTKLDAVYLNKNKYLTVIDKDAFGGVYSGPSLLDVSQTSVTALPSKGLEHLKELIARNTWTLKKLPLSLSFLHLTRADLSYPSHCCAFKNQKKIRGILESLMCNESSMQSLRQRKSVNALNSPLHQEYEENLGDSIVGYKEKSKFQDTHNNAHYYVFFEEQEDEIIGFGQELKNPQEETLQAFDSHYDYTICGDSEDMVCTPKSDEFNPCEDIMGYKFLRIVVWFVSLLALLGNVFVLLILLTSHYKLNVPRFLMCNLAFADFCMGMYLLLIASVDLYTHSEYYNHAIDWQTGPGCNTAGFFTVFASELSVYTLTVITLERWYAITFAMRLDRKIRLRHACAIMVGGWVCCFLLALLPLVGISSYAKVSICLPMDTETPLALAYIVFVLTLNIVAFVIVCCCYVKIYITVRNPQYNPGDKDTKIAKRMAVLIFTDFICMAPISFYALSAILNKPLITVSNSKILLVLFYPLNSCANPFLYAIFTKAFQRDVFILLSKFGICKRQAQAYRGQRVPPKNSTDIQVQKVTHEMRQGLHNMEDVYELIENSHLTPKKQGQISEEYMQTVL
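Competitive HTRF cAMP read-out (cryptate anti-cAMP antibody, cAMP-d2; 30 min, room temperature) in freshly harvested TSHR cells. Compounds added before TSH at EC80 (4nM final), followed by 2 hours' incubation at 37 deg C.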
uPA generation: inhibitors of cell surface uPA generation. cell surface uPA generation assay, qHTS. Potency, µM (series often up to 38.3 µM), inactives show at the top dose activity change, negative = inhibition, most hits filed as inhibitors. 0.31% of 330,000 active. AID 540303; active = well fitted inhibition curve with a large enough effect; inconclusive = small, poorly fitted or top-dose-only effect; inactive = no such curve, though single readings can be large or run the other way; tested in mouse RAW 264.7 cells; also: potency is read from the fitted curve at half-maximal effect; % is scaled to controls: 0 for no effect and ±100 for the full control effect; nearly all actives have a fitted effect of over 55% in size
gsp antagonist: gsp mutant antagonism; gsp-mutant cells, cAMP HTRF, 30 min; Potency, µM (highest dose often 76.9 µM), for inactives: top-dose activity change, negative = inhibition, usual class: inhibitors; AID 624288; 0.4% of 340,000 active; calls by dose curve; cell line not stated here;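 also: intracellular cAMP measured with PDE inhibitor Ro 20-1724 present during compound exposure; potency is read from the fitted curve at half-maximal effect; % is scaled to controls: 0 for no effect and ±100 for the full control effect; nearly all actives have a fitted effect of over 65% in size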
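Cells, 2000/well, grown 16–24 h in DMEM 10% FBS with 0.5 mg/ml G418, then compounds plus […] (300 uM addition stock), 30 min at 37C. cAMP read by HTRF (cAMP-d2 and anti-cAMP antibody-K in lysis buffer) after 30 min RT.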
gsp agonist: activates gsp, the McCune-Albright syndrome mutation; Potency, µM (top dose mostly 76.9 µM), without a hit: at the highest dose activation (cAMP increase), hits mostly activators; gsp mutant cells, cAMP HTRF, 30 min; 0.13% of 340,000 active; active = well fitted activation curve with a large enough effect; inconclusive = small, poorly fitted or top-dose-only effect, or another doubt; inactive = no such curve, though single readings can be large or run the other way; cell line not stated here;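 also: phosphodiesterase inhibitor Ro 20-1724 added with compounds to block cAMP breakdown; potency is read from the fitted curve at half-maximal effect; nearly all actives have a fitted effect of over 60% in size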
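Cells stably selected in G418 were plated at 2000/well, grown 16-24 hr, then given compounds in DMSO with the PDE inhibitor […] (300 uM solution added) for 30 min at 37C; cAMP was read by HTRF.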
Starred values were filed as active, the others as inactive; u = inconclusive; x = not tested or not shown; [ ] = dose if it differs, or a comment.

SMILES	Mm-Cpn inhibitor	CCT modulator	TSHR antag	uPA generation	gsp antagonist	gsp agonist
Cc1nc(NCc2ccccc2)[nH]c(=O)c1CCC(C)C	0%	-3	-13	13%	6%	u
CCOc1ccc(/C=C(\C#N)C(=O)Nc2cccnc2)cc1	-1%	-63*	-10	-3%	15%	-52%
Cc1ccc(-n2nnc(-c3nccn3C)n2)cc1	x	0	-1	3.2µM*	15%	x
CC1CCN(S(=O)(=O)c2ccc3c(c2)N(CC(=O)NCCCOC(C)C)C(=O)CO3)CC1	2%	0	36	-15%	3%	11%
O=C1N/C(=C/c2ccc(N3CCOCC3)o2)C(=O)N1c1cccc(Cl)c1	2%	0	-20	4µM*	u	u
COc1cccc(NC(=O)CN(C)C(=O)CC2CCCC2)c1	x	-34*	x	1%	10%	-2%[15.4 µM]
COc1ccc(-c2nnc(-c3ccc(N)cc3)o2)cc1	-3%	-2	8	-5%	-2%	4%
O=C(O)c1ccc2c3c(cccc13)C(=O)N(c1ccccc1)C2=O	2%	-2	4	3%	1%	31%
CC1(C(=O)NS(=O)(=O)c2ccc(Br)cc2)CCN1C(=O)CCc1ccccc1 (centres undefined)	x	-79*	x	x	x	x
Cc1cccc(NC(=O)COc2ccccc2C(=O)NC(C)c2ccccc2)c1 (centres undefined)	-4%	1	5	-4%	28µM*	-20%
Cc1nc(-c2ccccc2)sc1C(=O)NN	-1%	-2	1	10µM*	5%	16%
COc1ccc(C(c2nnnn2Cc2ccccc2)N2CCN(c3ccccc3)CC2)cc1 (centres undefined)	-2%	-2	-11	-3%	-20%	2%
CCCN(CC(=O)Nc1ccccc1C)C(=O)Cc1n[nH]c(=O)c2ccccc12	0%	0	-5	10%	7%	0%
Cc1ccc(C(=O)Cn2nnc(-c3cccs3)n2)cc1	-2%	-2	2	4%	50µM*	u
CCOc1ccccc1N1CCN(C(=O)c2cc(-c3cc(OC)ccc3OC)nc3ccccc23)CC1	-6%	-1	-22	-7%	14µM*	23%
Cc1cccc(CSc2ccc3nnc(-c4cccs4)n3n2)c1	-5%	2	-8	11%	-24%	-3%
COCCOC(=O)c1[nH]c2c(c1C)C(=O)CC(c1ccco1)C2 (centres undefined)	-4%	0	-1	1µM*	6%	-27%
COc1ccc(Cl)cc1NC(=O)Nc1ccccc1SC	0%	-2	-10	14%	-1%	-3%
CC(On1c(-c2ccccc2)nc2ccc(Cl)cc21)C(=O)O (centres undefined)	-1%	-2	-2	3%	-16%	10%
CC(C)CCN1CCN(Cc2cc(F)ccc2-n2cccn2)CC1CCO (centres undefined)	-1%	1	-1	1%	1%	13%[15.4 µM]
CC(=O)c1ccc(-c2ccc(C(=O)N3CCN(c4ccc(F)cc4)CC3)o2)cc1	-7%	-2	-5	-9%	28µM*	0%
S=C(NC1CCCCC1)N1CCOCCOCCN(C(=S)NC2CCCCC2)CCOCCOCC1	1%	1	-6	10%	-28%	-12%[15.4 µM]
Cc1ccc(N(CC(=O)NCCc2ccc(F)cc2)S(=O)(=O)c2ccc(Cl)c([N+](=O)[O-])c2)c(C)c1	0%	1	-36	u	25µM*	-31%
O=C(NNC(=O)c1ccccc1O)c1ccc(NS(=O)(=O)c2ccc(F)cc2)cc1	-2%	-1	9	-6%	0%	-18%[15.4 µM]
CCCCOC(=O)c1ccc(NC(=O)c2c(OC)cccc2OC)cc1	-4%	-2	-14	14%	-17%	11µM*
SMILES	Mm-Cpn inhibitor	CCT modulator	TSHR antag	uPA generation	gsp antagonist	gsp agonist
COc1ccccc1-c1sc2ccccc2c1-c1ccccc1OC	56µM*	-10	-4	-6%	-14%	x
O=C(CSCc1ccc(Cl)cc1)Nc1cc([N+](=O)[O-])ccc1O	2%	-2	-45	-4%	u	14%
CC1(C)CC(=O)C2=C(C1)OC(N)=C(C#N)C2c1ccccc1 (centres undefined)	-1%	-1	-17	-4%	13%	10%
Cc1ccc(C#CC[N+]2(CC#Cc3ccc(C)cc3)CCCCC2)cc1	-18%	0	2	7.1µM*	-2%	-73%
OC(CC(O)c1ccccc1)c1ccccc1 (centres undefined)	x	-1	x	5%	11%	x
O=C(NCC1CCCO1)c1cc(S(=O)(=O)N2CCCCC2)ccc1Cl (centres undefined)	1%	0	19	11%	-5%	-46%
Cc1ccc(/C=N/N2CCN(C3c4ccccc4-c4ccccc43)CC2)s1	0%	-56*	-5	4%	8%	9%
CCOc1ccc(N(CC(=O)N2CCN(c3ccccc3)CC2)S(=O)(=O)c2c(C)noc2C)cc1	-2%	0	-10	4%	-13%	1%
CCC(C)(C)c1ccc(OCCCC[n+]2ccc(C)cc2)c(C(C)(C)CC)c1	3%	-2	-1	u	-1%	u
Cc1cccc(-n2c(SCC(N)=O)nc3c(c2=O)C2(CCCC2)Cc2ccccc2-3)c1	-4%	-2	-1	-5%	3%	10µM*
Cc1cc(C)cc(OC(=O)C23CCC(C)(C(=O)O2)C3(C)C)c1 (centres undefined)	4%	0	2	1%	-3%	10%
CCOc1ccccc1NC(=O)CNC(=O)Cc1ccccc1	2%	-43*	-6	-1%	14%	-4%[15.4 µM]
COc1cc(C(=O)Nc2cc(C)cc(C)c2)c(-n2cnnn2)cc1OC	-6%	0	6	-3%	x	1%[15.4 µM]
COc1ccc(C(=O)/C=C2/Sc3cc4c(cc3N2C)OCO4)cc1	1%	-1	6	-14%	2%	u
O=[N+]([O-])c1nn(-c2ccc(Cl)cc2)n(O)c1=NCc1ccncc1	1%	-2	-9	13µM*	1%	4%
Cc1ccc(-c2nc(CSCC(=O)N3CCN(c4ccccn4)CC3)c(C)o2)cc1	0%	-2	-32	u	u	-17%
CCc1cc2c(N3CCN(c4ccccc4)CC3)ncnc2s1	-5%	3	-33	-11%	50µM*	-35%
O=C(Nc1ccc(F)cc1F)Nc1csc2ccccc12	1%	-1	-27	2%	-26%	-2%[15.4 µM]
CCNC(=O)CN1C(=O)NC2(CCCc3cc(OC)ccc32)C1=O (centres undefined)	0%	-2	1	4%	3%	-5%

Screens from PubChem.
